# HT1080 IDH1KD tx: kills HT-1080 cells with IDH1 knockdown; HT-1080 IDH1 knockdown viability, ATP luminescence, 48 h; Potency, µM (series often up to 46.1 µM), without a hit: at the top dose activity, negative = toxicity, most hits filed as cytotoxic; 360,000 tested, 2% active; AID 686971;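 further: potency means the concentration at half of the fitted maximal effect; 0% = DMSO wells and -100% = cell-free medium wells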
#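 In this qHTS, HT-1080 cells depleted of IDH1 are exposed for 48 h at 37 °C to compound titrations. Toxicity is scored from CellTiter-Glo luminescence, with DMSO as full viability and medium alone as none.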
# HT1080NT lethal: kills 2HG-producing HT-1080-NT fibrosarcoma cells | HT-1080-NT fibrosarcoma viability, CellTiter-Glo ATP luminescence, 48 h | Potency, µM (top dose mostly 46.1 µM), inactives show top-dose activity, negative = less viability, most hits filed as cytotoxic | 360,000 tested, 1.6% active | AID 686970;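 further: NT is the 2HG producing partner of a matched IDH1 knockdown line; potency means the concentration at half of the fitted maximal effect; 0% = DMSO-treated cells and -100% = media-only wells without cells; nearly all actives have a fitted effect of over 55% in size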
#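 Luminescent CellTiter-Glo readout after 48 hours of compound exposure at 37 degrees C defined viability of HT-1080-NT cells. Activity was normalized to DMSO wells and cell-free media wells; concentration-response curves were fitted and assigned curve classes.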
# uPA surface inh: blocks generation of uPA at the cell surface; cell surface uPA generation assay, qHTS; Potency, µM (highest dose often 38.3 µM), inactives show at the top dose activity change, negative = inhibition, usual class: inhibitors; 330,000 tested, 0.31% active; AID 540303; active means well fitted inhibition curve with a large enough effect; inconclusive means small, poorly fitted or top-dose-only effect; inactive means no such curve, though single readings can be large or run the other way; tested in mouse RAW 264.7 cells; further: potency means the concentration at half of the fitted maximal effect; nearly all actives have a fitted effect of over 55% in size
# DT40 TDP1 CPT: DT40-hTDP1 cell growth loss with CPT; chicken DT40 Tdp1-/-;hTDP1 cells + 20 nM CPT, ATP luminescence, 48 h; Potency, µM (doses to about 46.2 µM), for inactives: top-dose activity change, negative = growth inhibition, hits mostly inhibitors; 420,000 tested, 12% active; AID 686979; further: potency means the concentration at half of the fitted maximal effect; nearly all actives have a fitted effect of over 55% in size
#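 Cell growth measured by CellTiter-Glo luminescence after a minimum 48 h, 37 C compound exposure with 20 nM CPT in Tdp1-knockout DT40 cells stably expressing hTDP1, seeded 400/well; qHTS titration format.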
# IL-1B inflam inh: blocks inflammasome-driven IL-1 beta release. THP-1 LPS/ATP IL-1B secretion, AlphaLISA, 16 h; hits give low values. activity change, % at 57.5 µM. 360,000 tested, 4.7% active. AID 743279; in the data active means activity change below about -50%; inconclusive means mostly about -30% to -49%
#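 Secreted IL-1B measured by AlphaLISA bead assay after 16 h compound exposure of THP-1 cells; compounds (final up to 57.5 uM) added 1 h before LPS (250 ng/mL) and ATP (1.25 mM) stimulation; lower signal means less secretion.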
# DT40 TDP1 no CPT: qHTS for Inhibitors of human tyrosyl-DNA phosphodiesterase 1 (TDP1): qHTS in cells in absence of CPT | DT40 Tdp1-/- hTDP1 cells, no CPT, ATP luminescence, 48 h | 420,000 tested, 15% active | Potency, µM (top dose mostly 46.2 µM), without a hit: top-dose activity change, negative = growth inhibition, hits mostly inhibitors; further: potency means the concentration at half of the fitted maximal effect; nearly all actives have a fitted effect of over 55% in size
#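 Seeded 400 DT40-hTDP1 cells/well (vehicle DMSO, no 20 nM CPT); pinned compounds; ≥48 hr at 37 °C; CellTiter-Glo luminescence as viability measure.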
# * hit, by the source's call; ? = inconclusive; nt = not tested or not shown; [ ] = remark or other dose. Hits are enriched below; roughly 19% of the tested compounds scored in any of these assays. Unless noted, the call rests on the fitted dose curve; in most records, active means well fitted curve in the direction sought with a large enough effect; inconclusive means small, poorly fitted or top-dose-only effect, or another doubt; inactive means no such curve, though single readings can be large; an effect the other way counts as inactive or inconclusive. Unless noted, on the % scale 0 is the no-effect control and ±100 the full control effect.
SMILES,HT1080 IDH1KD tx,HT1080NT lethal,uPA surface inh,DT40 TDP1 CPT,IL-1B inflam inh,DT40 TDP1 no CPT
CCC/C=C(\CCC)C(NS(=O)(=O)c1cccc2cccnc12)c1ccc(C(=O)OC)cc1 (stereo not drawn),?,-17.6%,?,?,-6.3,23.1µM*
CCn1c(CNC(C)=O)nnc1SCC(=O)c1ccc(Br)cc1,?,12.6µM*,-18.4%,-20.8%,-0.3,-15.2%
Cc1ccc(CSc2nnc(CNc3ccc(F)cc3)o2)cc1,-13.5%,-16.5%,3.6%,3.5%,-12.4,-22.3%
CCN(CC)c1cc2c(c3c1ccn3C)C1CCC2O1 (stereo not drawn),6.5%,20.8%,nt,-11.2%,1.8,-17.9%
Cc1cnc(-n2ncc(C(=O)N(C)CC3CCCN(C)C3)c2C2CC2)nc1-c1cccs1 (stereo not drawn),nt,nt,nt,0.2%,nt,-5.7%
CCOC(=O)N1CCN(Cc2nc3cc(NC(=O)CC)ccc3n2C)CC1,10.0%,24.7%,-6.5%,11.5%,12.2,0.1%
CCOc1ccc(C2Nc3ccccc3-c3nnc(SCc4ccccc4)nc3O2)cc1OC (stereo not drawn),nt,nt,nt,18.4µM*,nt,?
Cc1cccc(-c2nc(NCCCN(C)C)c3ccccc3n2)c1,?,?,-0.6%,?,-85.8*,?
OC1CCCN(c2c3c(nc4cc(-c5cccc(F)c5)nn24)CCCC3)C1 (stereo not drawn),-20.7%,-11.5%,5.6%,23.1µM*,-4.8,?
Cn1c(SCC(=O)c2ccc3c(c2)Cc2ccccc2-3)nnc1-c1cccc(N)c1,6.2%,3.6%,-1.5%,?,-5.0,?
O=C(CCCN1C(=O)/C(=C/c2ccccc2Cl)SC1=S)Nc1ccccn1,5.3%,-1.8%,-2.4%,?,-81.4*,?
[O-]C1=N[N+](=C(c2ccccc2)c2ccccc2)C1,-4.3%,9.8%,-1.2%,-9.9%,5.2,-0.8%
O=C(Nc1ccc(S(=O)(=O)N2CCCC2)cc1)c1cnccn1,5.5%,27.2%,1.4%,-20.1%,7.7,?
O=C(COC(=O)/C=C/C(=O)OCC(=O)NC12CC3CC(CC(C3)C1)C2)NC12CC3CC(CC(C3)C1)C2,?,?,-1.0%,13µM*,-93.2*,14.6µM*
O=c1n(Cc2ccccc2)c(O)c2n1Cc1ccccc1N=C2c1ccccc1,0.8%,-0.8%,nt,-0.5%,-2.6,?
Nc1ccc(N2CCN(c3cccc(Cl)c3)CC2)cc1,0.8%,5.7%,-8.5%,13µM*,?,14.6µM*
CSCc1c(C(=O)Nc2ccccc2N2CCOCC2)oc2ccccc12,3.8%,20.9%,-5.4%,16.4µM*,28.8,7.31µM*
CCN(CC)C(=O)c1ncn(Cc2ccccc2)c1C(=O)N(CC)CC,-0.5%,0.0%,14.3%,9.7%,20.2,20.8%
O=C(Nc1ccncc1)c1cc(-c2ccccc2)nc2ccccc12,?,-26.4%,nt,?,4.5,20.6µM*
Cc1cc(NC(=O)C(C)SCC(=O)Nc2ccccc2C(C)(C)C)no1 (stereo not drawn),9.1%,10.5%,-0.6%,?,19.1,14.6µM*
O=C(c1ccc2c(=O)n(CCc3ccccc3)c(=O)[nH]c2c1)N1CCN(c2ccc(Cl)cc2)CC1,nt,nt,nt,16.4µM*,nt,18.4µM*
C=CCN1C(=O)S/C(=C/c2ccsc2)C1=O,-2.2%,3.6%,nt,?,-0.6,-24.0%
CCCCCOc1ccc(CN2CCOCC2)cc1Cl,-14.8%,-11.2%,3.8%,-24.5%,-21.7,-18.7%
CCOC(=O)C1CCCN(Cc2ccccc2OCC)C1 (stereo not drawn),-21.8%,16.3%[9.24 µM],nt,-2.1%,0.0,-26.0%
CCOC(=O)[C@@H]1[C@H]2COc3ccccc3[C@@H]2N2C(=O)N(c3ccc(F)cc3)C(=O)[C@@]12C,-1.3%,-1.8%,-11.7%,-12.2%,-4.4,-14.8%
SMILES,HT1080 IDH1KD tx,HT1080NT lethal,uPA surface inh,DT40 TDP1 CPT,IL-1B inflam inh,DT40 TDP1 no CPT
O=C1NC[C@@H](CCCCN2C[C@H](Cc3ccc(O)cc3)N(CC3CCCCC3)C(=O)C2=O)N(CC2CCCCC2)C1=O,22.4%,13.4%,nt,-8.3%,6.8,-17.1%
COc1ccc2nc(C)cc(N/N=C/c3cccc(OC)c3O)c2c1,16.4µM*,?,7.1%,?,-98.6*,?
CCCCOc1cccc2c(=O)n(CC(=O)Nc3ccc4c(c3)OCCO4)ccc12,-22.5%,-6.5%,nt,-4.2%,-13.3,-26.5%
CCOc1ccc2nc(SC3CC(=O)N(c4ccccc4)C3=O)sc2c1 (stereo not drawn),?,?,-4.9%,2.91µM*,6.4,3.66µM*
Clc1ccc(-c2csc3ncnc(Sc4nnnn4-c4ccccc4)c23)cc1,nt,nt,nt,3.55µM*,nt,2µM*
COc1ccc(-c2nc(N)ncc2-c2csc(C)n2)c(O)c1OC,11.9%,12.3%,4.1%,-8.5%,13.7,-7.8%
CCN1CCN(CCCNC(=O)c2cc3c(=O)[nH]c4ccccc4c3s2)CC1,?,-21.5%,-3.1%,?,?,?
O=C(NCCCn1ccnc1)c1ccncc1,-0.8%,-14.5%,nt,3.3%,-2.3,-6.9%
Cc1ccc(NC(=O)C2CCCN(S(=O)(=O)c3c(C)noc3C)C2)c(Br)c1 (stereo not drawn),0.6%,-6.0%,-5.3%,20.6µM*,-6.3,?
CCCNC(=O)c1cc(C2CCCCN2S(C)(=O)=O)on1 (stereo not drawn),16.2%,5.3%,nt,-8.8%,4.1,-6.9%
O=c1[nH]c(C2CCN(S(=O)(=O)Cc3ccccc3)CC2)nc2c1nnn2Cc1ccccc1Cl,-7.0%,-14.3%,-1.4%,?,23.7,?
CCCCN1C(=O)C(CC(=O)NCCCN(C)C)CC(C(=O)N2CCOCC2)=C1C (stereo not drawn),-1.1%,-2.0%,nt,-11.1%,22.5,-14.9%
COc1cc2c(cc1OC)C(c1cccc([N+](=O)[O-])c1)N(C(=O)c1ccc(F)cc1)CC2 (stereo not drawn),?,?,-0.1%,18.4µM*,?,13µM*
COc1cccc(-c2nn(Cc3ccccc3)cc2CO)c1,-12.2%,-14.7%,2.9%,0.2%,1.9,-32.3%
COc1ccccc1NC(=S)N(Cc1ccco1)Cc1cc2cc(C)ccc2[nH]c1=O,?,?,-6.1%,9.2µM*,16.7,13µM*
CCCN1C(=O)C(Cc2nc3ccccc3c(=O)n2-c2ccccc2)c2ccccc21 (stereo not drawn),-4.6%,-2.8%,-1.7%,-25.4%,0.0,?
Cc1cccc(N2C(=O)CC(Sc3nc(C)cc(C)n3)C2=O)c1 (stereo not drawn),2.7%,14.4%,-0.6%,?,25.9,?
O=c1c(N=Nc2ccc(O)cc2)c(-c2ccccc2)[nH]n1-c1ccc([N+](=O)[O-])cc1,-17.0%,-24.3%,-8.2%,?,-21.8,16.4µM*

# Source: PubChem BioAssay (National Center for Advancing Translational Sciences (NCATS))
